Screening data deposited in PubChem BioAssay by National Center for Advancing Translational Sciences (NCATS).
BRCA1 expr act – activators of BRCA1 expression; MCF7-BRCA1-FFLuc reporter, luminescence, 48 h; response scale: scaled: vehicle 0%, 10 µM genistein 100%; actives 1.1% (n = 380,000); Potency, µM (series often up to 46.1 µM), for the others: top-dose activation, most hits filed as activators; AID 624202; note: nearly all actives have a fitted effect of over 80% in size
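First, MCF7-BRCA1-FFLuc cells (2000/well) attach for 2 h; next, compounds are pin-added and incubated 48 h at 37 °C; finally, luciferase reagent is added and luminescence read after 15 min.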
PLK1 PBD block – PLK1 (human) polo-box domain binding inhibition; P53350; Plk1 PBD binding of FITC phosphopeptide, fluorescence polarization; Potency, µM, inactives show max response, negative = inhibition, usual class: inhibitors; actives 2.8% (n = 360,000); AID 720504; note: series mostly up to about 57 µM; % is set by controls: 0 for no effect and ±100 for the full control effect; nearly all actives have a fitted effect of over 65% in size
Target sequence (P53350 whole entry, looked up, the tested form may be a part): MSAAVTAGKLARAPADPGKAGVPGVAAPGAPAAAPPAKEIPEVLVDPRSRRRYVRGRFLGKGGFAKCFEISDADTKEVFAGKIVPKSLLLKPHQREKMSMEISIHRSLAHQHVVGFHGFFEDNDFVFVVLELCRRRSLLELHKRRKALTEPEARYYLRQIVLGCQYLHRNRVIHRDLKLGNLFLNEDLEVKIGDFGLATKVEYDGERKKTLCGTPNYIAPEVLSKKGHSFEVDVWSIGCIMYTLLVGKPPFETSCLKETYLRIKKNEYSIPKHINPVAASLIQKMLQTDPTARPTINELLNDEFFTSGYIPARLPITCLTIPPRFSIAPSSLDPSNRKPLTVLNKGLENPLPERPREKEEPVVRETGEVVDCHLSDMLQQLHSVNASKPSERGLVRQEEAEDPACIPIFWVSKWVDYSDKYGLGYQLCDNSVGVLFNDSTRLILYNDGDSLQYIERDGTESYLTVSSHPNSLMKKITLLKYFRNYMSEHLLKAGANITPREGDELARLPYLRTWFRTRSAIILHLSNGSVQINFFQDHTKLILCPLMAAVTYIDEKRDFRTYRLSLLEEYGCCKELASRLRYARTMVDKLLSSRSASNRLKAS
Tb PFK inh-1 – inhibitors of T. brucei phosphofructokinase. Potency, µM (highest dose often 57.5 µM), without a hit: at the top dose activity, negative = inhibition, actives largely listed as inhibitors. T. brucei PFK, ADP-Glo luminescence. actives 0.17% (n = 330,000). O15648;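 note: 0% = uninhibited 1x PFK enzyme wells and -100% = no-enzyme wells; nearly all actives have a fitted effect of over 60% in size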
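PFK 1.25 nM, F6P 0.5 mM, ATP 0.1 mM, 0.1 M TEA pH 8.0, 5 mM MgCl2, 0.01% Tween20, 0.1% BSA; 45 min RT. ADP-Glo readout. qHTS titration up to 57 uM; curves fitted, compounds curve-classed.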
VDR inh – inhibitors of human vitamin D receptor | P11473 | VDR-SRC2-3 peptide fluorescence polarization, 2 h | Potency, µM, inactives show max response, negative = inhibition, most hits filed as inhibitors | actives 0.93% (n = 400,000) | AID 504847; note: % is set by controls: 0 for no effect and ±100 for the full control effect
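After 23 nl compound addition and a short centrifugation, plates sat for 2 hours at ambient temperature; polarization of fluorescence then indicated loss of VDR binding to peptide SRC2-3.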
Tb PFK KinaseGlo – inhibits T. brucei PFK measured by ATP depletion; shares compounds with Tb PFK inh-1; Tb PFK enzyme, ATP depletion, Kinase-Glo Plus luminescence; Potency, µM (highest dose often 57.5 µM), for inactives: top-dose inhibition; actives 47% (n = 1,100); AID 504636; calls by dose curve; note: nearly all actives have a fitted effect of over 60% in size
Tb PFK inh-2 – T. brucei PFK enzyme inhibition, hit validation. Potency, µM (highest dose often 57.5 µM), for the others: top-dose activity change, negative = inhibition, actives largely listed as inhibitors. purified T. brucei PFK, ADP-Glo luminescence, 45 min. shares compounds with Tb PFK inh-1. actives 41% (n = 1,100);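 note: plate controls were full PFK enzyme control for no effect and no enzyme control for full effect; nearly all actives have a fitted effect of over 60% in size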
The depositor's hits bear a star; u = inconclusive; x = no result shown. A selection: hits, their analogues and other compounds. The true share with any hit is near 3.9%. Unless noted, calls come from the whole dose curve; as a rule, active = well fitted curve in the direction sought with a large enough effect; inconclusive = small, poorly fitted or top-dose-only effect, or another doubt; inactive = no such curve, though single readings can be large; an effect the other way counts as inactive or inconclusive. Potency is the fitted concentration of half-maximal effect.

SMILES	BRCA1 expr act	PLK1 PBD block	Tb PFK inh-1	VDR inh	Tb PFK KinaseGlo	Tb PFK inh-2
CC(C)CCCC1(C)C=Cc2c(O)c3c(c(CCC(C)C)c2O1)OC12C(CC4CC1C(C)(C)OC2(CCC(C)C(=O)O)C4O)C3=O (centres undefined)	x	x	x	-13.5%	x	x
O=C(CCS(=O)(=O)c1ccc(Br)cc1)NCc1ccco1	-4.7%	-4.6%	16.9µM*	-15.0%	2.69µM*	5.36µM*
COC(=O)N1CCC2(CCN(CC(C)C)CC2)CC1	x	x	x	-11.0%	x	x
NS(=O)(=O)c1ccc(NC(=O)Nc2ccc(C(F)(F)F)cc2)cc1	-1.2%	1.7%	u	6.3%	6.01µM*	13.5µM*
CN1CCN(C(=O)Cc2nc3ccccc3[nH]2)CC1	-8.0%	-1.8%	2.8%	5.7%	x	x
Cc1ccc(S(=O)(=O)CNC(=S)c2ccc3ccccc3c2)cc1	26.6%	u	u	-26.8%	-17.4%	30.1µM*
CC/C=C\C/C=C\C/C=C\C/C=C\C/C=C\CCCC(N)=O	x	x	x	-0.9%	x	x
COc1cccc(N2CC(C(=O)Nc3ccc(F)cc3)CC2=O)c1 (centres undefined)	19.0%	-16.6%	19µM*	37.4%	6.1%	-5.1%
O=C(COc1ccc(Cl)cc1Cl)N/N=C/c1ccc[nH]1	10.1%	-7.7%	u	-7.6%	6.75µM*	15.1µM*
Cc1ccc(N2C(=O)NC(=O)/C(=C\c3ccc([N+](=O)[O-])o3)C2=O)cc1	x	x	17.9%	x	x	x
O=C(COC(=O)Cc1ccc(Cl)cc1)NCc1ccco1	-4.1%	-23.4%	u	-1.0%	8.49µM*	6.75µM*
Cc1oc(=O)c(NC(=O)c2ccc(Cl)cc2)cc1C(=O)c1ccccc1	-19.0%	-12.5%	16.9µM*	25.1µM*	5.5%	-7.5%
O=C(NCc1cccc(Cl)c1)c1ccc(N2CC3CC(C2)c2cccc(=O)n2C3)c(NC(=O)c2cccnc2)c1 (centres undefined)	9.5%	-3.1%	u	-2.0%	u	u
CCC(CC)c1nnc(NC(=O)CC(C)c2ccccc2)s1 (centres undefined)	-40.7%	u	-0.3%	-0.8%	x	x
CN1CCCCC1Cn1cc(C(=O)c2cc([N+](=O)[O-])ccc2I)c2ccccc21 (centres undefined)	x	x	x	-12.1%	x	x
O=C(Nc1ccc2c(c1)OCO2)c1cccc2c1C(=O)N(Cc1cccnc1)C2	-16.2%	-5.1%	u	4.4%	u	u
Cc1ccc(OCC(=O)Nc2ccc(Cl)cc2C(=O)c2ccccc2)c(Br)c1	x	x	x	-5.1%	x	x
Cc1cccc(CN2CC=C(c3noc(CCC(=O)Nc4ccc(C)c(F)c4)n3)CC2)c1	1.6%	x	x	11.3%	x	x
O=C(CSc1ccc(Cl)cc1)NCc1ccco1	51.7%	-4.6%	u	-9.1%	13.9%	-17.4%
O=C1c2c([N+](=O)[O-])cc([N+](=O)[O-])cc2S(=O)N1Cc1ccccc1 (centres undefined)	-11.3%	37.7µM*	26.9µM*	u	6.1%	-5.5%
O=C(Cc1ccc(Cl)c(Cl)c1)Nc1cccc2ncccc12	-20.0%	-4.1%	10.7µM*	-9.7%	10.7µM*	10.7µM*
CCn1cc(C=C2C(=O)N(C)C(=O)N(C)C2=O)c2ccccc21	-37.5%	-11.2%	-5.2%	4.3%	x	x
COc1ccc(NC(=O)CN2C(=O)S/C(=C/c3cccn3-c3ccc(C(=O)O)cc3)C2=O)cc1	x	x	9.53µM*	x	19µM*	u
Cc1cc(Cl)ccc1OCC(=O)O	5.3%	-8.9%	-0.3%	9.2%	x	x
Cc1ccc(NC2c3ncccc3C(=O)N2Cc2cccs2)cc1C (centres undefined)	1.5%	-5.2%	u	15.3%	19.9%	-19.6%
SMILES	BRCA1 expr act	PLK1 PBD block	Tb PFK inh-1	VDR inh	Tb PFK KinaseGlo	Tb PFK inh-2
O=C(Cc1ccccc1)OCC(=O)c1ccccc1	-0.9%	-11.8%	0.8%	12.0%	x	x
CC(C)N1CCOC(c2ccc(O)c(O)c2)C1 (centres undefined)	0.0%	2.1%	x	x	x	x
NC(=S)c1cn(C2OC(CO)C(O)C2O)c2ncnc(N)c12 (centres undefined)	-87.3%	26.7µM*	u	u	u	-13.5%
COc1cccc(CC(=O)Nc2ccc(S(=O)(=O)Nc3nccs3)cc2)c1	-8.0%	0.8%	19µM*	0.6%	19µM*	u
Nc1cc(=O)[nH]c(SCC(=O)Nc2ccc(F)c(Cl)c2)n1	-11.2%	-9.3%	u	-2.8%	u	30.1µM*
O=Cc1cn(Cc2cccc([N+](=O)[O-])c2)c2ccccc12	-59.9%	-0.8%	u	1.0%	u	-23.7%
Cc1ccc(NC(=O)CN2C(=O)CN=C(c3ccccc3)c3ccccc32)c(C)c1	x	x	x	-15.9%	x	x
NCCOc1ccccc1Cc1ccccc1	-20.7%	-6.6%	19µM*	20.2%	u	u
O=C(COC(=O)Cc1ccc(Cl)c(Cl)c1)Nc1ccc2[nH]c(=O)[nH]c2c1	-20.5%	-0.9%	21.3µM*	-11.1%	u	13.5µM*
C=C[C@H]1CN2CC[C@H]1C[C@H]2c1[nH]c2ccccc2c1CCO	x	x	x	-1.1%	x	x
O=C1C=C(NCc2ccc(Cl)c(Cl)c2)CC1	-21.7%	-3.8%	4.78µM*	6.8%	4.78µM*	6.01µM*
Cc1cc2ccccc2n1CCNC(=O)COc1ccccc1	-39.4%	-22.9%	-0.3%	u	x	x
COc1ccc(NC(=O)CCn2cc(C)c3ccccc32)cc1	u	2.0%	-3.3%	-2.3%	x	x
CC(=O)OC1CC[C@@]2(C)C3CC[C@]4(C)C(=O)CCC4C3CC[C@H]2C1 (some centres undefined)	x	x	x	-9.2%	x	x
O=C(NCc1cccnc1)C(=O)NCC1OCCN1S(=O)(=O)c1ccc(F)cc1 (centres undefined)	-7.2%	-0.6%	u	-13.2%	u	-29.8%
CC(C)Oc1ccc(CNC(=O)Oc2ccccc2)cc1	-15.3%	u	0.7%	-13.4%	x	x
COc1ccc(OCC(=O)N2CCN(Cc3ccc4c(c3)OCO4)CC2)cc1	9.6%	-17.2%	6.9%	39.5%	x	x
O=[N+]([O-])c1ccc(CNc2ccc(Cl)cc2)s1	-27.2%	-2.8%	26.9µM*	-8.2%	12µM*	26.9µM*
N#Cc1cc2c(nc1SCC(=O)Nc1ccc(Cl)cc1)C1CCN2CC1	-1.4%	-6.3%	0.3%	-2.2%	x	x
CCC1Nc2ncnc(N3CCN(c4ccccn4)CC3)c2N(Cc2ccc(Br)cc2)C1=O (centres undefined)	-48.1%	-17.5%	6.6%	u	x	x
Cn1cc(C=C(C#N)C#N)c2ccccc21	-7.5%	15.8%	0.6%	-26.2%	x	x
C/C(=C\[C@@H](N)C(=O)O)CP(=O)(O)O	x	x	x	-5.0%	x	x
O=[N+]([O-])c1ccc(CNc2ccc(F)cc2)s1	-23.6%	-14.0%	16.9µM*	-23.8%	7.57µM*	9.53µM*
